Data as given in PubChem BioAssay (NCI).
This is part of a sample that, as a whole, favours compounds with a hit. Of some 83,000 tested, about 20% had one in any assay.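 A percent growth of 40 corresponds to 60% growth inhibition; 0 means no net growth; -100 means all cells died. Active threshold: below 10.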 Unmarked numbers belong to inactive results. Activity calls are given as the source filed them.

What was measured:
Assay in all cases: NCI-60 one-dose screen, 48 h (100 = growth as untreated, 0 = no growth, -100 = all killed)
Settings in all cases: 10 µM unless noted
NCI-H23 lung = system: NCI-H23 lung
NCI-H226 lung = system: NCI-H226 lung
NCI-H322M lung = system: NCI-H322M lung
HOP-62 NSCLC = system: HOP-62 NSCLC
NCI-H460 lung = system: NCI-H460 lung
HOP-92 NSCLC = system: HOP-92 NSCLC
NCI-H522 lung = system: NCI-H522 lung
A549/ATCC NSCLC = system: A549/ATCC NSCLC
786-0 renal = system: 786-0 renal
COLO 205 colon = system: COLO 205 colon

Structure (SMILES) | growth (NCI-H23 lung) | growth (NCI-H226 lung) | growth (NCI-H322M lung) | growth (HOP-62 NSCLC) | growth (NCI-H460 lung) | growth (HOP-92 NSCLC) | growth (NCI-H522 lung) | growth (A549/ATCC NSCLC) | growth (786-0 renal) | growth (COLO 205 colon)
CCN1CCN(CC(=O)Nc2nc3ccc(NCc4ccc(Br)cc4)cc3s2)CC1 | 70.4% | 64.6% | 84.9% | 64.8% | 26.3% | 40.9% | 99.5% | 64.5% | 61.3% | -48.9% (active)
COc1cccc(NC(=O)c2cccc(C3CCc4c(cc(OC)c(OC)c4OC)O3)c2)c1 (stereo not given) | 73.9% | 53.7% | 54.2% | 85.2% | 84% | 26.3% | 53.1% | 70.8% | 86.6% | 80.2%
CN(CCC#N)c1ccc(/C=C2\NC(=O)NC2=O)cc1 | 89.5% | 96.7% | 103% | 99.3% | 98.4% | 79.2% | 38.7% | 111% | 88% | 95.8%
O=P(O)(O)OCC1OC(n2cnc3c(NCc4ccccc4)ncnc32)C(O)C1O (stereo not given) | 17.8% | 21.1% | 33.6% | 29.9% | 94.3% | 22.3% | 0.67% (active) | 55.1% | 21.3% | 11.2%
O=C(CN1CCN(c2cc3c(cc2F)c(=O)c(C(=O)O)cn3C2CC2)CC1)N/N=C/c1ccncc1 | 102% | 100% | 96.3% | 92.2% | 106% | 94.1% | 96.5% | 86.8% | 90.8% | 108%
O=C1/C=C/[C@@H](O)[C@@H]2C[C@@H](O)C[C@H]2/C=C/CCC[C@H](CCOCc2ccccc2)O1 | 7.5% (active) | -32.3% (active) | 31% | 30.9% | 16.2% | -16% (active) | -38.8% (active) | 14.5% | -51% (active) | -74.5% (active)
CCOC(=O)c1c(NC(=O)CSc2n[nH]c3nc4ccccc4n23)sc(CC)c1C | 98.6% | 86.7% | 107% | 108% | 106% | 63.6% | 87% | 102% | 98.4% | 114%
C/C(=N\Nc1nc(C)cs1)c1cc2ccccc2o1 | 86.9% | 76.7% | 93.1% | 63.6% | 95.6% | 87.3% | 66.3% | 88% | 104% | 110%
O=C(CSc1nc2ccc([N+](=O)[O-])cc2[nH]1)Nc1cccc([N+](=O)[O-])c1 | 24.8% | 36.5% | 83.5% | 95.6% | 47.5% | -14.2% (active) | 19.8% | 58% | 61.6% | 52.5%
CCN1C(=S)N(CC)C2C1NC(=S)N2/N=C/C=C/c1ccccc1OC (stereo not given) | 24.1% | 57% | 45.2% | 39.2% | 6.8% (active) | 74.6% | -11.3% (active) | 17.7% | 35.6% | 10%
CCC(C)Nc1ccc(NC(C)CC)cc1 (stereo not given) | 74.5% | 91.3% | 86.4% | 84.8% | 101% | 90.5% | 54.9% | 94.7% | 74% | 9.48% (active)
Cc1nc2sc(C(=O)Nc3ccccc3)c(N)c2cc1C(=O)/C=C/c1ccccc1 | 10.9% | 5.17% (active) | 10.7% | -26.2% (active) | -71% (active) | 6.29% (active) | -42.5% (active) | 13.2% | -57.2% (active) | 14.2%
C#CC#CC#CC#CC#CC#CC#CC#CC[C@H]1OC[C@@H](COC(=O)O[C@@H](C(=O)O[C@H]2C[C@@]3(O)[C@@H](OC(=O)c4ccccc4)[C@@H]4[C@]5(OC(C)=O)CO[C@@H]5C[C@H](O)[C@@]4(C)C(=O)[C@H](OC(C)=O)C(=C2C)C3(C)C)[C@@H](NC(=O)c2ccccc2)c2ccccc2)O1 | 48% | 56.2% | 54.6% | 74.4% | 19.2% | 79.3% | 71.4% | 52.4% | 83.3% | 29.4%
COc1cc(/C=N/Nc2ccccc2F)cc(OC)c1OC | 101% | 95.6% | 91.3% | 94.4% | 101% | 99.1% | 68.7% | 95.5% | 90.4% | 109%
COc1cc2nc(Nc3cccc(F)c3)nc(Nc3cc(C)[nH]n3)c2cc1OC | -71.2% [20 µM] (active) | -49.4% [20 µM] (active) | -100% [20 µM] (active) | -53.2% [20 µM] (active) | -69.7% [20 µM] (active) | -88.9% [20 µM] (active) | -42% [20 µM] (active) | -55% [20 µM] (active) | -81.8% [20 µM] (active) | -60.9% [20 µM] (active)
Cc1cscc(C)c1=S | 77.2% | 103% | 87% | 99.6% | 48.7% | 108% | 50.8% | 88.1% | 103% | 96.2%
O=C(/C=C\c1ccco1)/C=C/c1ccco1 | 98.6% | 98.6% | 117% | 98.1% | 116% | 107% | 112% | 102% | 110% | 106%
COc1ccc(NC(=O)c2sc3nc4c(cc3c2N)CCCC4)cc1 | 28% | 50.6% | 53.1% | 34.5% | 18.7% | 47.3% | -20.7% (active) | 30% | 38.6% | 14%
Cc1ccccc1CNc1c2ccccc2nc2ccccc12 | 23.4% | 31.5% | 29% | 28.1% | 6.94% (active) | -1.03% (active) | 50% | 19.7% | 24.3% | -18.5% (active)
CCN(CC)CCCNCc1cc(-c2ccccc2)nc2cc(Cl)ccc12 | 68.6% | 140% | 75.5% | 78.1% | 43.3% | -20.9% (active) | 44.2% | 57.4% | -27.6% (active) | 51.2%
Cc1ccc(N=Nc2c(N)nn(-c3ccccc3)c2N)cc1 | 6.74% (active) | 76% | 32.7% | 64% | 9.76% (active) | 86.2% | -11% (active) | 29.3% | 63.7% | 16.9%
COc1ccc(C(c2cc(OC)c(OC)c(OC)c2)N2CCN(Cc3ccccc3)CC2)cc1 (stereo not given) | 88.5% | 85.4% | 65.1% | 69.7% | 74.4% | 70.6% | 52.4% | 78.4% | 82.6% | 61.8%
N#Cc1c(-c2ccccc2)c(C#N)c2c(C#N)c(N)nn2c1N | 72.2% | 74% | 83.5% | 40.2% | 19.7% | 27.1% | 13.1% | 38.7% | 53.4% | 29.4%
Fc1ccc2c(c1)c(-c1nc(-c3c[nH]c4ncccc34)cs1)cn2CCCN1CCOCC1 | 76% | 59.3% | 80.9% | 49.9% | 37.8% | 23.5% | 41.3% | 42.6% | 57.3% | 18.1%
C[C@H]1[C@H](C)CC[C@]2(C(=O)O)CC[C@]3(C)C(=CC[C@@H]4[C@@]5(C)C[C@@H](Cc6cn([C@@H]7O[C@H](CO)[C@@H](O)[C@H](O)[C@H]7O)nn6)[C@H](O)C(C)(C)[C@@H]5CC[C@]43C)[C@H]12 | 97.7% | 94.3% | 102% | 88.9% | 107% | 95.6% | 103% | 89% | 94.6% | 105%
COc1ccc(/C=C/C(=O)c2ccc(Nc3nc(Nc4ccc(F)cc4)nc(Nc4ccc(Cl)cc4)n3)cc2)cc1 | 93.3% | 122% | 152% | 112% | 94.2% | 44.7% | 61.9% | 90.5% | 92.6% | 96%
